Activity calls are given as the source filed them. The calls were made as follows: active = hit-call score of the fitted dose curve at least 0.9, where 1 is the maximum; inactive = score below 0.9.
Read-out: Tumor necrosis factor receptor 1 (TNFRSF1A), TNFRSF1A (gene 7132)
Test: LTEA_HepaRG_TNFRSF1A: Life Technologies and Expression Analysis (LTEA) Assay for Tumor necrosis factor receptor 1 (TNFRSF1A) using HepaRG (AID 2283535)
Settings: mRNA level, 48 h; actives raise or lower the signal
Procedure, shortened: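 Read-out is TNFRSF1A transcript level by TaqMan qRT-PCR, normalized to three housekeeping genes, scored as gain or loss of signal versus 0.5% DMSO. Human HepaRG cells received test chemicals for 48 h at up to 100 uM (half-log series).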

SMILES	outcome	AC50
C=C(C)CN(CC)c1c([N+](=O)[O-])cc(C(F)(F)F)cc1[N+](=O)[O-]	inactive	–
N#Cc1c[nH]cc1-c1cccc2c1OC(F)(F)O2	inactive	–
CCOc1nc(C(Cl)(Cl)Cl)ns1	inactive	–
CCN(CC)c1nc(C)cc(OP(=S)(OC)OC)n1	inactive	–
O=C(Nc1ccccc1-c1ccc(Cl)cc1)c1cccnc1Cl	inactive	–
COC(=O)NS(=O)(=O)c1ccc(N)cc1	inactive	–
CC(C)NC(=O)N1CC(=O)N(c2cc(Cl)cc(Cl)c2)C1=O	inactive	–
CC(C)Oc1cccc(NC(=O)c2ccccc2C(F)(F)F)c1	inactive	–
O=C1C2CC=CCC2C(=O)N1SC(Cl)(Cl)Cl (configuration not stated)	inactive	–
OC(c1ccc(Cl)cc1)(c1ccc(Cl)cc1)C(Cl)(Cl)Cl	–	50 µM (active)
COc1ccc(-c2ccccc2)cc1NNC(=O)OC(C)C	inactive	–
CCCC(=NOCC)C1=C(O)CC(CC(C)SCC)CC1=O (configuration not stated)	inactive	–
CC(C)=CC1C(C(=O)OCc2coc(Cc3ccccc3)c2)C1(C)C (configuration not stated)	inactive	–
CC1(C)C(C=C(Cl)Cl)C1C(=O)OC(C#N)c1cccc(Oc2ccccc2)c1 (configuration not stated)	inactive	–
CO/N=C(/C1=NOCCO1)c1ccccc1Oc1ncnc(Oc2ccccc2Cl)c1F	inactive	–
CNC(=O)N(C)c1nnc(C(C)(C)C)s1	inactive	–
N#CN=C1SCCN1Cc1ccc(Cl)nc1	inactive	–
CCCCOCN(C(=O)CCl)c1c(CC)cccc1CC	inactive	–

SMILES	outcome	AC50
Nc1cnn(-c2ccccc2)c(=O)c1Cl	inactive	–
O=c1n(Cl)c(=O)n(Cl)c(=O)n1Cl	inactive	–
CNC(=O)Oc1cccc2ccccc12	inactive	–
CC(C)N1C(=O)N(c2ccccc2)CSC1=NC(C)(C)C	inactive	–
CCSC(=O)N1CCCCCC1	inactive	–
COP(=O)(OC)O/C(C)=C/C(=O)N(C)C	inactive	–
Nc1c(Cl)c(F)nc(OCC(=O)O)c1Cl	inactive	–
Cc1cc(C)nc(Nc2ccccc2)n1	inactive	–
O=C(O)c1c(Cl)ccc2cc(Cl)cnc12	inactive	–
N#Cc1c(Cl)cccc1Cl	inactive	–
CC1(C)C(C(=O)OC(C#N)c2cccc(Oc3ccccc3)c2)C1(C)C (configuration not stated)	inactive	–
COCC(C)N(C(=O)CCl)c1c(C)csc1C (configuration not stated)	inactive	–
Cc1c(COC(=O)[C@@H]2[C@H](/C=C(\Cl)C(F)(F)F)C2(C)C)cccc1-c1ccccc1	inactive	–
CCCN(CC)CC1COC2(CCC(C(C)(C)C)CC2)O1 (configuration not stated)	inactive	–
COC(=O)c1c(C(F)F)nc(C(F)(F)F)c(C2=NCCS2)c1CC(C)C	inactive	–
CCCCC(O)(Cn1cncn1)c1ccc(Cl)cc1Cl (configuration not stated)	inactive	–
CC(C)N1C(=O)c2ccccc2NS1(=O)=O	inactive	–
CCOP(=S)(OCC)Oc1nc(Cl)n(C(C)C)n1	inactive	–

Read-out: Thyroid Hormone Responsive (THRSP), THRSP (gene 7069)
Test: LTEA_HepaRG_THRSP: Life Technologies and Expression Analysis (LTEA) Assay for Thyroid Hormone Responsive (THRSP) using HepaRG (AID 2283536)
Settings: mRNA level, 48 h; actives raise or lower the signal
Procedure, shortened: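 THRSP transcript quantified by Fluidigm qRT-PCR against three housekeeping genes after 48 h chemical exposure of HepaRG cells in serum-free induction medium; eight-point half-log series, top 100 uM, 0.5% DMSO vehicle, duplicate wells.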

SMILES	outcome	AC50
C=C(C)CN(CC)c1c([N+](=O)[O-])cc(C(F)(F)F)cc1[N+](=O)[O-]	inactive	–
N#Cc1c[nH]cc1-c1cccc2c1OC(F)(F)O2	–	18 µM (active)
CCOc1nc(C(Cl)(Cl)Cl)ns1	–	1.06 µM (active)
CCN(CC)c1nc(C)cc(OP(=S)(OC)OC)n1	inactive	–
O=C(Nc1ccccc1-c1ccc(Cl)cc1)c1cccnc1Cl	inactive	–
COC(=O)NS(=O)(=O)c1ccc(N)cc1	inactive	–
CC(C)NC(=O)N1CC(=O)N(c2cc(Cl)cc(Cl)c2)C1=O	–	50 µM (active)
CC(C)Oc1cccc(NC(=O)c2ccccc2C(F)(F)F)c1	inactive	–
O=C1C2CC=CCC2C(=O)N1SC(Cl)(Cl)Cl (configuration not stated)	–	16.2 µM (active)
OC(c1ccc(Cl)cc1)(c1ccc(Cl)cc1)C(Cl)(Cl)Cl	inactive	–
COc1ccc(-c2ccccc2)cc1NNC(=O)OC(C)C	inactive	–
CCCC(=NOCC)C1=C(O)CC(CC(C)SCC)CC1=O (configuration not stated)	inactive	–
CC(C)=CC1C(C(=O)OCc2coc(Cc3ccccc3)c2)C1(C)C (configuration not stated)	inactive	–
CC1(C)C(C=C(Cl)Cl)C1C(=O)OC(C#N)c1cccc(Oc2ccccc2)c1 (configuration not stated)	inactive	–
CO/N=C(/C1=NOCCO1)c1ccccc1Oc1ncnc(Oc2ccccc2Cl)c1F	–	27.1 µM (active)
CNC(=O)N(C)c1nnc(C(C)(C)C)s1	inactive	–
N#CN=C1SCCN1Cc1ccc(Cl)nc1	inactive	–
CCCCOCN(C(=O)CCl)c1c(CC)cccc1CC	inactive	–

SMILES	outcome	AC50
Nc1cnn(-c2ccccc2)c(=O)c1Cl	inactive	–
O=c1n(Cl)c(=O)n(Cl)c(=O)n1Cl	inactive	–
CNC(=O)Oc1cccc2ccccc12	inactive	–
CC(C)N1C(=O)N(c2ccccc2)CSC1=NC(C)(C)C	inactive	–
CCSC(=O)N1CCCCCC1	inactive	–
COP(=O)(OC)O/C(C)=C/C(=O)N(C)C	inactive	–
Nc1c(Cl)c(F)nc(OCC(=O)O)c1Cl	inactive	–
Cc1cc(C)nc(Nc2ccccc2)n1	inactive	–
O=C(O)c1c(Cl)ccc2cc(Cl)cnc12	inactive	–
N#Cc1c(Cl)cccc1Cl	inactive	–
CC1(C)C(C(=O)OC(C#N)c2cccc(Oc3ccccc3)c2)C1(C)C (configuration not stated)	inactive	–
COCC(C)N(C(=O)CCl)c1c(C)csc1C (configuration not stated)	inactive	–
Cc1c(COC(=O)[C@@H]2[C@H](/C=C(\Cl)C(F)(F)F)C2(C)C)cccc1-c1ccccc1	inactive	–
CCCN(CC)CC1COC2(CCC(C(C)(C)C)CC2)O1 (configuration not stated)	–	0.319 µM (active)
COC(=O)c1c(C(F)F)nc(C(F)(F)F)c(C2=NCCS2)c1CC(C)C	inactive	–
CCCCC(O)(Cn1cncn1)c1ccc(Cl)cc1Cl (configuration not stated)	–	9.77 µM (active)
CC(C)N1C(=O)c2ccccc2NS1(=O)=O	inactive	–
CCOP(=S)(OCC)Oc1nc(Cl)n(C(C)C)n1	–	26.1 µM (active)
